Reference: the supplement of paper PMC6555819

Each sequence was assayed on VDR:RXRa (NR concentration 270 nM, RXRa partner concentration 90 nM) (assay: PBM binding z-score (relative to random genomic background probes); higher = stronger binding; sequences stand for … in GC…GCGATTGACAGCGTAGAATGAAGG).
Procedure: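 Protein-binding microarray (Agilent 4x180K custom design, double-stranded 60-nt probes: 5' GC cap, 34-nt variable region, 24-nt constant primer region; full probe sequence given). Purified or IVT nuclear receptor:RXRα heterodimers (3:1 NR:RXRα, mostly 270:90 nM) or homodimers were incubated for 1 h in PBS with 2% milk and no ligand, then detected with Alexa488 antibodies. Fluorescence from o1-orientation probes (~5 replicates averaged) was converted to z-scores against 500 random hg19 background probes. Variable regions are seed direct-repeat (DR0–DR5) sites, all their single-nucleotide variants and half-site ablations.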

Sequence	PBM binding z-score
CCGACTTGGGCAAAGGTTACCATACTCAGTACGA	0.927
CTATGTAGGTTAATGGGGTCATTCAGTTTGAAAG	7.83
TCTACTTGGTCACGGAGGTCACACACGACGGGTA	5.85
CCTAGTTGGTCAGGAAGTCACACACCGGATATGA	0.604
ATATGTAGGTTAGGGTAATTCAGAAAGTAGGGAA	1.09
CCTACTGGGCCAACAAGGTCATTGATGCCGATAA	5.56
TCGAGTAGGTTACGGGGGCATTTAGGGATGAAGA	3.96
CGAACTAGGTCAAAGGACAGCGAAAGGCGACGTA	1.47
AGTCAAAGTTCATCTTGGTAACGTAAGATATGCT	4.41
TCTGCTATGTCAACGATGGTCAGCTAATCTGCTA	-0.405
TCGAGTAGGTGACGGGGGCATTCAGGGATGAAGA	3.36
CAAACTAGGTCACGAAAGGTCAAAGTTGAATGAC	6.81
CGTCCAAGGTCAAGGGCAGTGAAAGAGACTCGAA	3.68
TCTAGGAGGACACGAAGGTCAGAGCTTTCCAGAG	2.25
CGTCCAAGGTCACAGGAGGTCAGTGAAGACAGAT	6.62
TTACCAAGGTTAAAGGTCGTTGATGCACGCCTTG	4.55
CCGACTGGGGCAAAGGTTACCACACTCAGTACGA	1.81
ACTAGTTGGTCAGCTGAGGTCACACTCAATTCGG	4.54
CCGAGTAGGTTACGAGGGGGCATTCATTGCGAAT	4.7
CAAACTAGGTCAAAGGTCAAAGTAGAGCCAACCA	6.71

Sequence	PBM binding z-score
CGAACTAGGTCACTAGGACAGTGAAGAGGTTGGA	1.18
CAAACTAGGTCACAGAGGTTAAAGTCCGTGCGTA	6.72
CTAACTAGGTCACAGAGGTCAAAGTCCGTGCGTA	8.06
ATATGTAGGTTAGGGTCGTTCAGAAAGTAGGGAA	2.57
CTATGTAGGTTAAGGGGATCATTCAGTTTGAAAG	2.59
ATATGTAGGTTAGGGTCCTTCAGAAAGTAGGGAA	0.818
CGTCAAAGTTCACCTAAGGTAACGTAAAGCACGC	4.82
TCGAGTAGGTTACGGGGGCATACAGGGATGAAGA	3.54
GATACAGGGTCAGCTAGAGGTCAGAGTATGGAAA	6.14
AATACAGGGTCCTCGTAGGCCAGAGTACGCACAG	-0.154
CCGAGTAGGTTACGAGTGGGCATTCAGTGCGAAT	-0.217
ATATGTAGGTTACATCCGGGTCTTTCAGGCTATG	1.06
CGTCAAAGTTCAAGGTAAAGTAACAGAAAGCAGC	3.4
GATACAGGGTCAATGCCAGAGTACGCGTATTGAT	3.93
CCATGTAGGTTAAGGGGGTCATTCAGTTTGAAAG	7.41
GGAACGGGGGCAAGTTGATAGCAGAGTTTGATGG	3.44
CCTGCTAGGTCAATGGTCAGCTCAAGCAGCTCGC	0.923
TCATATAGGTAATAGGTGAAAGTCGGTGTGGTAA	0.883
CGAACTAGGTCAAAGGACAGTGGAAGGCGACGTA	1.21
AGTCAAAATTCACTAGGTAACGTAAGATTCAGCT	0.0665
